The record followed here is PubChem BioAssay AID431 (Sanford-Burnham Center for Chemical Genomics, 2006).

The campaign covered roughly 63,000 compounds. About 1,100 (1.7%) were called active. What follows is part of a selection rich in actives, with near analogues and random picks from the rest. Entries with a potency or affinity are not part of this list. Unmarked numbers belong to inactive results.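 The calls were made as follows: active = compounds whose percent cytotoxicity in the single-dose primary screen, scaled between solvent and toxic-drug controls, exceeds 50; inactive = the rest.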

A short description of this assay: cytotoxicity in KRAS-transformed pancreatic duct cells, primary screen, cell-based, fluorescence, HTS (AID 431).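 Also: 0% = DMSO solvent wells and 100% = doxorubicin-treated wells.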 The settings on record: HPDE-C7K KRASV12 cells, Alamar Blue viability, 48 h; at 10 µM; active compounds read high. Background: Resazurin is reduced to fluorescent resorufin, in cell work by metabolically active cells.
For the molecule `CC(C)Oc1ccc2c(=O)c(-c3ccccc3)coc2c1`, the cytotoxicity is 53.7% (active).

In the case of `Cc1cccnc1Nc1nc(-c2ccc(O)cc2O)cs1`, the cytotoxicity is 78% (active).

As to `CCn1c(COc2ccccc2)nnc1SCC(=O)C(C)(C)C`, the cytotoxicity was 16.4%.

For `COc1cc(NS(=O)(=O)c2ccc(C)cc2)c2ncccc2c1`, the cytotoxicity was 69.8% (active).

Turning to `O=c1[nH]c(Cc2ccccc2)nc2c1oc1ccccc12`, the cytotoxicity was 10.4%.

Take `COc1cccc(C(=O)Nc2ccc(C)cc2)c1`: the cytotoxicity was 4.1%.

With `O=C(c1cccc(COc2ccc(Cl)cc2Cl)c1)N1CCN(c2ccccn2)CC1`, the cytotoxicity is 99% (active).

For the molecule `C=CCNc1oc(Cc2cccc3ccccc23)nc1C#N`, the cytotoxicity is -8.6%.

In the case of `COc1cc(CN2CCSCC2)cc(OC)c1OC`, the cytotoxicity is -7.4%.

With `CN(CC(=O)Nc1ccccc1Cl)C(=O)COC(=O)CNC(=O)c1ccc(Br)o1`, the cytotoxicity was -18.6%.

`COc1ccc(S(=O)(=O)N(CC(=O)N2CCN(C)CC2)C2CCCCC2)cc1OC`: the cytotoxicity was 0.2%.

Consider `CS(=O)(=O)N1CCC(c2noc(-c3ccc(C(F)(F)F)cc3)n2)CC1`, for which the cytotoxicity is 0.2%.

For the molecule `COc1ccc(NS(=O)(=O)c2cc(C)ccc2NC(=O)c2cc(C)oc2C)cc1`, the cytotoxicity is 69.4% (active).

`COc1ccc(C(=O)OCCN2C(=O)c3ccccc3C2=O)cc1`: the cytotoxicity is 1.1%.

Take `O=C(CN1CCN(Cc2ccccc2Cl)C1=O)N1CCCCCC1`: the cytotoxicity is -10.9%.

Regarding `COC(=O)c1cc(=O)n(Cc2ccco2)c(=Nc2ccc(F)c(Cl)c2)s1`, the cytotoxicity is 26.9%.

For `Oc1ccc2oc3c(c2c1/C=N/n1cnnc1)CCCC3`, the cytotoxicity was -21.1%.

`COc1ccc(-c2nnc3n2-c2ccccc2SC3)cc1OC`: the cytotoxicity was 0%.

Turning to `Cc1nn(-c2ccccc2)c(C)c1C(=O)OC/C(O)=C(\C#N)c1nc2ccccc2[nH]1`, the cytotoxicity was 13%.

Regarding `CCOC(=O)CSc1nc2cc(OCC)ccc2cc1C#N`, the cytotoxicity is 56.4% (active).

For `CC(C)(C)NC(=O)Cn1c(SCC(=O)N2CCCCCC2)nc2ccccc21`, the cytotoxicity was -0.2%.

In the case of `CC(=O)c1c(C)[nH]c(C)c1C(C)=O`, the cytotoxicity is -3.5%.

As to `Cn1c(C(=O)Nc2ccc3c(c2)OCCO3)cc2c(=O)n(C)c3ccccc3c21`, the cytotoxicity is 48.6%.

As to `Cc1cccc(S(=O)(=O)C(C#N)c2nc3ccccc3nc2N2CC(C)OC(C)C2)c1` (stereo not drawn), the cytotoxicity is 7.7%.

Consider `O=C(Nc1ccc(S(=O)(=O)N2CCCCC2)cc1)c1ccncc1`, for which the cytotoxicity is -7.1%.

In the case of `N#Cc1c(NC(=O)c2ccc(Br)o2)n(-c2ccccc2)c2nc3ccccc3nc12`, the cytotoxicity is 58.7% (active).

`CCOc1cc(N2CCOCC2)c(OCC)cc1NC(=O)CN1CCc2ccccc2C1`: the cytotoxicity was 9.3%.

Take `Fc1ccc2[nH]c3c(N4CCN(c5ccccc5)CC4)ncnc3c2c1`: the cytotoxicity was -3.9%.

Take `Clc1ccc(C2=Nn3c(nnc3-c3n[nH]c4c3CCC4)SC2)cc1Cl`: the cytotoxicity was 71.9% (active).

Consider `CCOC(=O)N1CCN(C(=O)C2CC(=O)N(c3ccc(OC)cc3)C2c2ccc(OC)cc2)CC1` (stereo not drawn), for which the cytotoxicity is -8.1%.

Regarding `CCOC(=O)CSC1=C(C#N)C(c2ccc(F)cc2)C(C(C)=O)=C(C)N1` (stereo not drawn), the cytotoxicity was -0.1%.

As to `CCOc1ccc2nc(NC(=O)CN3CCC(n4nnc5cc(F)ccc54)CC3)sc2c1`, the cytotoxicity was 66.6% (active).

Take `CC(=O)Nc1nonc1NC(C)=O`: the cytotoxicity was -9.1%.

For the molecule `Cn1c(NCCCN2CCOCC2)nc2c1c(=O)n(Cc1ccc(Cl)c(Cl)c1)c(=O)n2C`, the cytotoxicity was 54.6% (active).

Take `O=S(=O)(NCCc1ccccn1)c1ccc(F)c(F)c1`: the cytotoxicity was -21.4%.

Turning to `Cc1nc2sc3c(c2c2nnc(SCC(=O)NCc4ccco4)n12)CCCC3`, the cytotoxicity was 5.1%.

Turning to `CCN1C(=O)c2cccc3c(NC(=O)c4ccc(S(=O)(=O)N(C)C)cc4)ccc1c23`, the cytotoxicity is 0%.

In the case of `O=C1NCCCC2c3c(cc(Br)c(O)c3Br)OC12N1CCOCC1` (stereo not drawn), the cytotoxicity was -3.5%.

For `Cn1c(=O)oc2cc(S(=O)(=O)NCCc3ccccc3)ccc21`, the cytotoxicity is -10.4%.

With `O=C(Cn1c(=O)n2ncnc2c2c3c(sc21)CCCC3)c1ccccc1`, the cytotoxicity was -20.6%.

As for `COc1ccc(N2CCN(c3ncnc4c3cnn4-c3ccc(C)cc3C)CC2)cc1`, the cytotoxicity is -12.5%.

For the molecule `O=C(Nc1ccc2c(c1)OCCO2)C1CCCN(S(=O)(=O)c2cnc[nH]2)C1` (stereo not drawn), the cytotoxicity was -1.8%.

Take `Cc1cc(C)nc(/N=C2\NC(=O)CC(C(=O)O)N2c2ccc(Oc3ccccc3)cc2)n1` (stereo not drawn): the cytotoxicity is 3.8%.

Consider `CCCCc1ccc(NC(=O)OC)cc1`, for which the cytotoxicity was -10.3%.

In the case of `CN(C)c1ccc2c(c1)OC(N)=C(C#N)C2c1cccc(F)c1` (stereo not drawn), the cytotoxicity is 55.5% (active).

With `CCCCOc1ccc(-c2ncc(Cl)cn2)cc1`, the cytotoxicity was -15%.

As to `CC(C)(C)C(=O)Cn1c(NCCCO)nc2ccccc21`, the cytotoxicity was -18.5%.

As for `Cc1sc2ncnc(SCc3ccco3)c2c1C`, the cytotoxicity was -15.5%.

As for `Cc1occc1C(=O)Nc1cccc(C(=O)NCc2ccccc2)c1`, the cytotoxicity is -17.7%.

With `CCC(C)(C)NC(=O)C(c1cccn1C)N(Cc1ccccc1)C(=O)Cn1nnc2ccccc21` (stereo not drawn), the cytotoxicity is -4.3%.

With `CC1=Nn2c(nnc2C2CCCCC2)SC1`, the cytotoxicity was -19%.

In the case of `O=C(CSc1nnc(SCc2ccc(Cl)cc2)s1)N1CCN(C(=O)c2ccco2)CC1`, the cytotoxicity was -15.2%.

For the molecule `Cc1ccc(S(=O)(=O)NC(=NCC(=O)O)c2ccccc2)cc1`, the cytotoxicity was 5.9%.

With `COc1ccc(CCn2c(N)c(C#N)c3nc4ccccc4nc32)cc1OC`, the cytotoxicity was -1.9%.

Consider `Oc1ccccc1-c1cc(-c2cccc(F)c2)n[nH]1`, for which the cytotoxicity is 16.2%.

As for `COc1cc2c(cc1OC)C1Cc3ccc(OC)c(OC)c3CN1CC2` (stereo not drawn), the cytotoxicity was -5%.

Turning to `Cc1nnc2n1N=CC=C(C(C)(C)C)S2`, the cytotoxicity was -17.2%.

In the case of `O=C(CSc1nnnn1-c1ccc2c(c1)CCC2)NCc1cccs1`, the cytotoxicity is 13.2%.

Take `CC1CC(C)CN(Cc2nc(N)nc(Nc3ccc4ccccc4c3)n2)C1` (stereo not drawn): the cytotoxicity was 58.4% (active).

Consider `CCOC(=O)N1CCN(C(=O)CCc2nc3sc4c(c3c(=O)[nH]2)CCCC4)CC1`, for which the cytotoxicity was 4.1%.

On to `C=CCc1c(C)c(C#N)c2nc3ccccc3n2c1NCCN(C)C`, for which the cytotoxicity is 5.5%.

`Oc1c(CN2CCN(c3ccccn3)CC2)cc(Cl)c2cccnc12`: the cytotoxicity was 28.4%.

Regarding `O=C1c2ccccc2NC(c2ccccc2)N1Cc1ccco1` (stereo not drawn), the cytotoxicity is -5.8%.
